# Targets with a hit are over-represented here; the source holds about 7,900 in all. About 0.6% of all pairs of compound and target were hits. Unmarked numbers belong to inactive results.
# Key:
# Test in all cases: log2 fold change, soluble protein after heating vs DMSO (PISA); higher = thermal stabilisation; K562 cells, 10 uM, 30 min; active = over 0.2 and 3.5 SD of the protein, either way, in both replicates (recomputed)
# [1] = compound: CC1=C(C=C(C=C1)NC(=O)C2=CC(=CC=C2)C(C)(C)C#N)NC3=CC4=C(C=C3)N=CN(C4=O)C
# How it was run: (§1)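 Quantification of soluble protein used TMTpro 16plex LC-MS/MS, with channel sums equalised. Samples were the supernatant after 21,000xg for 90 min of pooled aliquots from K562 cells (2×10^6 cells/mL) treated with 10 μM compound for 30 min, heated for 3 min over 48°C-58°C, and extracted in PBS with 0.5% NP-40 at 4°C. Values, from duplicates, describe thermal stability against control samples on a log2 fold-change scale.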
# [2] = compound: CC1=C(C=C(C=C1)NC(=O)C2=CC(=CC=C2)N(C)C)NC(=O)C3=CC=C(C=C3)O
# How it was run: as §1
# [3] = compound: CC1=CC=C(C=C1)SC2=C3C=C(SC3=CN=C2)C(=O)N
# How it was run: as §1
# [4] = compound: CC1=NC(=CC=C1)C2=C(N=C(N2)C(C)(C)C)C3=CC4=NC=CN=C4C=C3
# How it was run: as §1
# [5] = compound: CCCCN(Cc1ccc(C(=O)NO)cc1)C(=O)Nc1ccccc1 [Nexturastat A]
# How it was run: as §1
# [6] = compound: CCCS(=O)(=O)Nc1ccc(F)c(C(=O)c2c[nH]c3ncc(-c4ccc(Cl)cc4)cc23)c1F [vemurafenib]
# How it was run: as §1
# [7] = compound: CCCS(=O)(=O)Nc1ccc(F)c(C(=O)c2c[nH]c3ncc(Cl)cc23)c1F
# How it was run: as §1
# [8] = compound: CCCc1cc(C)[nH]c(=O)c1CNC(=O)c1cc(-c2ccnc(N3CCN(C)CC3)c2)cc2c1cnn2C(C)C
# How it was run: as §1
# [9] = compound: CCN(CC)Cc1ccc2cc(COC(=O)Nc3ccc(C(=O)NO)cc3)ccc2c1 [givinostat]
# How it was run: as §1
# [10] = compound: CCN(CCCOc1ccc2c(Nc3cc(CC(=O)Nc4cccc(F)c4)[nH]n3)ncnc2c1)CCOP(=O)(O)O [barasertib]
# How it was run: as §1
# [11] = compound: CC[C@@H]1C(=O)N(C)c2cnc(Nc3ccc(C(=O)NC4CCN(C)CC4)cc3OC)nc2N1C1CCCC1
# How it was run: as §1
# [12] = compound: CC[C@@H]1C(=O)N(C)c2cnc(Nc3ccc(C(=O)N[C@H]4CC[C@H](N5CCN(CC6CC6)CC5)CC4)cc3OC)nc2N1C(C)C [volasertib]
# How it was run: as §1
# [13] = compound: CC[C@H](C)N1C=C(C2=C(C=C(C=C21)C3=CN=C(C=C3)N4CCNCC4)C(=O)NCC5=C(C=C(NC5=O)C)C)C
# How it was run: as §1
# [14] = compound: CC[C@H](C)[C@@H](C(=O)N[C@@H]([C@@H](C)O)C(=O)N[C@@H](CC(C)C)C(=O)[C@]1(CO1)C)NC(=O)[C@H]([C@@H](C)CC)N(C)C(=O)C [epoxomicin]
# How it was run: as §1
# [15] = compound: CCn1c(C(=O)N(C2CC2)C2CC2)cc2c3c(ncn3C)c(Nc3cc(C)n(C)n3)nc21
# How it was run: as §1
# [16] = compound: CCn1cc(-c2ccnc3[nH]c(-c4cccc(CN(C)C)c4)cc23)c(-c2ccc(NC(=O)N(C)C)cc2)n1
# How it was run: as §1
# [17] = compound: CN(C)CC(=O)Nc1ccc2[nH]c(=O)c3ccccc3c2c1
# How it was run: as §1
# [18] = compound: CN(CCOC1=CC=C(C=C1)C[C@H]2C(=O)NC(=O)S2)C3=CC=CC=N3 (racemic) [rosiglitazone]
# How it was run: as §1
# [19] = compound: CN1C2=C(C3=C1C(=O)N(N=C3)CC4=CC(=CC=C4)N)SC(=C2)S(=O)C
# How it was run: as §1
# [20] = compound: CN1CCC(CNc2ccc3ncc(-c4cccc(OC(F)(F)F)c4)n3n2)CC1
# How it was run: as §1
# UniProt Q9BRQ8, sequence (Q9BRQ8 whole entry, looked up): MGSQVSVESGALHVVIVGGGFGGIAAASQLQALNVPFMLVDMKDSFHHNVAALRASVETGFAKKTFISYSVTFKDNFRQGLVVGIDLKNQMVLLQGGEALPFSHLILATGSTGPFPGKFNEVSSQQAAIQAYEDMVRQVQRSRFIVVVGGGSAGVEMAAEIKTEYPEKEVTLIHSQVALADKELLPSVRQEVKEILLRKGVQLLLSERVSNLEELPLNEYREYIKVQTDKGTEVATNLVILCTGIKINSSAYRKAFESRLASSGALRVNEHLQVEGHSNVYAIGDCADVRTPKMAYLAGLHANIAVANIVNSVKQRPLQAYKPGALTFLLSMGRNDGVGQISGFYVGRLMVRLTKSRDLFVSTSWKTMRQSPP
# UniProt P98196, sequence (P98196 whole entry, looked up): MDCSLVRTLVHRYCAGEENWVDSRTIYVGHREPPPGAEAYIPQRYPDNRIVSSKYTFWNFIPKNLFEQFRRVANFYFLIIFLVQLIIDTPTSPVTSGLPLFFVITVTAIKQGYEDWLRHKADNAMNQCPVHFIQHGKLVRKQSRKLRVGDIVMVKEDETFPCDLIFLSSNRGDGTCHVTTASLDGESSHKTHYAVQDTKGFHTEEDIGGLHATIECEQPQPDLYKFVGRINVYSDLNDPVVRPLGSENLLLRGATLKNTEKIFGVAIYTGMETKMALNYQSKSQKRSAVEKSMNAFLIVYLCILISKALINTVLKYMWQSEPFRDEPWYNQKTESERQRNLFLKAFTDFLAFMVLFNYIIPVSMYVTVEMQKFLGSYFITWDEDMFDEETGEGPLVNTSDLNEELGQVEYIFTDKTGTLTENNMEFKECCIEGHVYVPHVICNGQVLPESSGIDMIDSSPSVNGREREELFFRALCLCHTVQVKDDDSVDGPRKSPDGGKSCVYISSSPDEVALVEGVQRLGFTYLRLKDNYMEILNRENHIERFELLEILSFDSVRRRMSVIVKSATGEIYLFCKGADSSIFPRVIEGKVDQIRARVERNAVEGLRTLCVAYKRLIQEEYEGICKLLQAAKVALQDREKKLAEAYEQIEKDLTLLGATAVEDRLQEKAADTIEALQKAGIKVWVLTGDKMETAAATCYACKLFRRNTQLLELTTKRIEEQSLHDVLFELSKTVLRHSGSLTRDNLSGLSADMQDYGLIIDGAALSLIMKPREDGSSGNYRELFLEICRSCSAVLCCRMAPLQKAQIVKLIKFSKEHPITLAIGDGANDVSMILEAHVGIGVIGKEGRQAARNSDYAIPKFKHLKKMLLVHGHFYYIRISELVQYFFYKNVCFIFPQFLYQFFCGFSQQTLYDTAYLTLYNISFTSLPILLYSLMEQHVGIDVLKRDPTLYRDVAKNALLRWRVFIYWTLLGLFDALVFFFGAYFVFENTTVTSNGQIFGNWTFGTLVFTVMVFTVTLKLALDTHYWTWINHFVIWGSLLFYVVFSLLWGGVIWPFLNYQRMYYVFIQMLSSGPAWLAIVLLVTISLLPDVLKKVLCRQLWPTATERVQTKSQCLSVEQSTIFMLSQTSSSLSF
# UniProt O60488, sequence (O60488 whole entry, looked up): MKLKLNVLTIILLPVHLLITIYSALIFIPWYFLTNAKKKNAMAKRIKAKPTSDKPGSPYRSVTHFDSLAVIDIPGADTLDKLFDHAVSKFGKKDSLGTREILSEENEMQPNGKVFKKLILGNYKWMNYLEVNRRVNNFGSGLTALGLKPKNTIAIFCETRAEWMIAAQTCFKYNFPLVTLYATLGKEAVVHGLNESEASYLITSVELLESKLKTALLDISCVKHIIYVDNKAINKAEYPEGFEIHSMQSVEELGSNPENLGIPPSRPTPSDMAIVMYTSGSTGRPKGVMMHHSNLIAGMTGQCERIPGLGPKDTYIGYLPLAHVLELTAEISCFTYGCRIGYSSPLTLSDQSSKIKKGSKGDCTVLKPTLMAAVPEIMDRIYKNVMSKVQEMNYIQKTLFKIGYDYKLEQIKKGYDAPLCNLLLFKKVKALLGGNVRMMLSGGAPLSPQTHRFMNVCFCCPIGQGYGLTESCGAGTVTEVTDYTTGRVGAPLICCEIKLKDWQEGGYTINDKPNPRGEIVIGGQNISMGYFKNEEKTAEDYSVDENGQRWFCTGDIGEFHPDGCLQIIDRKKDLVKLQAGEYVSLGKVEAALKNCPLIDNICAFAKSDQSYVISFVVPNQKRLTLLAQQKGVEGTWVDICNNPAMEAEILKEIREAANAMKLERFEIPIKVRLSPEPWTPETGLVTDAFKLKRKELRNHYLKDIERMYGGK
# UniProt Q9BTE6, sequence (Q9BTE6 whole entry, looked up): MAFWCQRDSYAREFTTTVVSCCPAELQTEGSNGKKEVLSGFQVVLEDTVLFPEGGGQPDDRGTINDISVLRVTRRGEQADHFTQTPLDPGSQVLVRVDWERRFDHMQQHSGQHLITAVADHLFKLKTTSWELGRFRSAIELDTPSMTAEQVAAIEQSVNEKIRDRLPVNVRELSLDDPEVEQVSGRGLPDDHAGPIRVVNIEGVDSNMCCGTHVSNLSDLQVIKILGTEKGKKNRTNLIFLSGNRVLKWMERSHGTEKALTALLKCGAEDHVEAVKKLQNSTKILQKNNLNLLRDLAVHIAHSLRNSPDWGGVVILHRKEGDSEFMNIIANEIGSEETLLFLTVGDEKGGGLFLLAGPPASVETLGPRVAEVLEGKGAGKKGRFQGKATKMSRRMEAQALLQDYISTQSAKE
# UniProt O14727, sequence (O14727 whole entry, looked up): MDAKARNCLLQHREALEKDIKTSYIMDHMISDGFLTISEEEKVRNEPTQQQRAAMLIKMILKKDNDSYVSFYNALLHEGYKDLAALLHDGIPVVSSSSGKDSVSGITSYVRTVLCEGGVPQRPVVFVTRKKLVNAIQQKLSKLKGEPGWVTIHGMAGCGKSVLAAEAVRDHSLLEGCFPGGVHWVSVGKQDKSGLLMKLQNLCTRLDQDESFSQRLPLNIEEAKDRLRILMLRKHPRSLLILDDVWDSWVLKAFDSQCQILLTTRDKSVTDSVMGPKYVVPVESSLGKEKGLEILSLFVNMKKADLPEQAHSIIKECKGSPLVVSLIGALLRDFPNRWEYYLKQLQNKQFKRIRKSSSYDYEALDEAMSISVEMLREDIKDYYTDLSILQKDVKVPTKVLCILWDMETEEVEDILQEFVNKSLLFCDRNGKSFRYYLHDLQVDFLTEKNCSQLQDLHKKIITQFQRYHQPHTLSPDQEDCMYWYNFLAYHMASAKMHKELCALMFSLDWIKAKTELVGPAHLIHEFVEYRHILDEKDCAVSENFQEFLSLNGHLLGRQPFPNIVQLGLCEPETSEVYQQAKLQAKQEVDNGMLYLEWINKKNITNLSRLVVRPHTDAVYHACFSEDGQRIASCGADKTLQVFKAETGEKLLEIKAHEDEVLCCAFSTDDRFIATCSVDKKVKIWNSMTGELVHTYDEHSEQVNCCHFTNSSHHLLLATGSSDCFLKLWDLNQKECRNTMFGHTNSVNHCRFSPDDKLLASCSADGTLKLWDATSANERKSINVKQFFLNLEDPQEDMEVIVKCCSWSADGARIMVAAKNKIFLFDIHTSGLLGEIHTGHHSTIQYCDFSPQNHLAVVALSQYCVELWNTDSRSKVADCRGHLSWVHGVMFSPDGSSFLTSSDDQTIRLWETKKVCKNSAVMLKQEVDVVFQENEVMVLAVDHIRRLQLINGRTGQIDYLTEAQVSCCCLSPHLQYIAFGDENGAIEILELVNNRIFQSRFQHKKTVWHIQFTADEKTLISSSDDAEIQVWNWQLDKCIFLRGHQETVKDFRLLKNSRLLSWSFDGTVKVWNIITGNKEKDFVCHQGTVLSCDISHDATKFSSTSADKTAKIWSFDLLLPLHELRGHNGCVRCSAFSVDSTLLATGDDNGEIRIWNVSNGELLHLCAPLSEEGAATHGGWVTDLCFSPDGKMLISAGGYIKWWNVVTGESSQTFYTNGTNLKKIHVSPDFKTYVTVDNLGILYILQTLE
# UniProt Q9UEY8, sequence (Q9UEY8 whole entry, looked up): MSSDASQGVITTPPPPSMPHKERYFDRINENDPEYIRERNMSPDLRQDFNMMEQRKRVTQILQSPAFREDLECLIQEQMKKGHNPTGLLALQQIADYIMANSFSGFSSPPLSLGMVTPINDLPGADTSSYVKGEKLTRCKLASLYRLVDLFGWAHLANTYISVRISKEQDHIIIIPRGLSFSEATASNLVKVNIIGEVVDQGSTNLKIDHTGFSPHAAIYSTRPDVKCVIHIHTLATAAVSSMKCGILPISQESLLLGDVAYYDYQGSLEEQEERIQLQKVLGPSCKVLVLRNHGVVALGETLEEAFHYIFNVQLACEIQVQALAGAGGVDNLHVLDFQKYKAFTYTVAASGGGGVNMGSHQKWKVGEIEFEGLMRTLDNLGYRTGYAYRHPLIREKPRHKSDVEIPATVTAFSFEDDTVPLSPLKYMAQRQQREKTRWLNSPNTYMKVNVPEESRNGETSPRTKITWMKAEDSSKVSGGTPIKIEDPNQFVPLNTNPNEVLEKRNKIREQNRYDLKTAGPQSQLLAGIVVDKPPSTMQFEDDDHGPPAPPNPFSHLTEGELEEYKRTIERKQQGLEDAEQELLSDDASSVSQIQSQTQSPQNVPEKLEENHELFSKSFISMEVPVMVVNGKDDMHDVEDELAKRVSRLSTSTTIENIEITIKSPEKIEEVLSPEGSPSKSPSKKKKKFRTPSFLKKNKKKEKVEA
# UniProt Q13685, sequence (Q13685 whole entry, looked up): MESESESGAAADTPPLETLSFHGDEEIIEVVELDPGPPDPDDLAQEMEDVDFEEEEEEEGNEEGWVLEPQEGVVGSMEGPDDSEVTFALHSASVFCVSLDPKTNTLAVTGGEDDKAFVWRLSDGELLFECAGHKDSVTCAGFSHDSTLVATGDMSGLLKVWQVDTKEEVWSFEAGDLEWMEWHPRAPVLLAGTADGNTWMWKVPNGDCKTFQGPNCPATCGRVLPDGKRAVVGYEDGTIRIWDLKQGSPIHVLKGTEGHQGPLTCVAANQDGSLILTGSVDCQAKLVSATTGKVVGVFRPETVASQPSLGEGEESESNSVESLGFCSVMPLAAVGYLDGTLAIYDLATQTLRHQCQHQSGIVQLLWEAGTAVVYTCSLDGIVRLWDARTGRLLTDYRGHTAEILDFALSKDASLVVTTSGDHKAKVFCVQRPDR
Target,log2 fold change [1],log2 fold change [2],log2 fold change [3],log2 fold change [4],log2 fold change [5],log2 fold change [6],log2 fold change [7],log2 fold change [8],log2 fold change [9],log2 fold change [10],log2 fold change [11],log2 fold change [12],log2 fold change [13],log2 fold change [14],log2 fold change [15],log2 fold change [16],log2 fold change [17],log2 fold change [18],log2 fold change [19],log2 fold change [20]
BPHL (UniProt Q86WA6),-0.037,-0.031,-0.058,0.017,-0.205,0.004,-0.062,0.057,0.023,-0.006,0.013,-0.005,0.065,0.005,0.027,-0.017,-0.07,0.041,0.017,0.063
AARSD1 isoform 3 (UniProt Q9BTE6),0.016,-0.04,-0.003,0.034,-0.077,0.003,0.122,0.03,-0.273 (active),0.032,-0.081,-0.27 (active),0.019,0.083,0.009,-0.01,0.037,0.05,0.02,0.021
ALKBH5 (UniProt Q6P6C2),-0.12,-0.017,-0.046,-0.031,-0.068,-0.071,-0.09,0.162,0.092,-0.023,0.08,0.109,0.01,-0.033,-0.112,-0.058,-0.058,-0.015,-0.011,0.041
AAMP (UniProt Q13685),0,-0.006,-0.028,-0.04,0.012,-0.018,0.018,-0.041,0.033,-0.006,0.072,0.051,-0.016,-0.017,0.023,-0.016,0.011,0.001,-0.004,0.054
ACSL4 (UniProt O60488),0.018,-0.051,0.418 (active),-0.002,0.233,0.021,0.104,0.053,0.047,0.034,-0.15,-0.276,-0.051,0.024,-0.098,-0.029,0.092,1.17 (active),0.051,-0.229
ARL6IP4 (UniProt Q66PJ3),-0.048,0.016,-0.005,0,0.001,-0.07,-0.019,-0.038,0.005,-0.01,0.008,-0.009,-0.023,0.014,0.015,-0.025,0.001,0.017,-0.065,0.01
ATP11A (UniProt P98196),-0.033,-0.022,-0.039,-0.007,-0.005,0.032,-0.027,-0.035,-0.007,-0.033,0.266,0.058,-0.094,0.001,0.026,-0.022,0.031,0.045,-0.083,0.084
BRAP (UniProt Q7Z569),0.057,0.075,0.023,0.029,-0.031,0.037,0.151,0.08,-0.081,0.08,-0.092,-0.23,0.033,-0.093,-0.02,0.086,0.02,0.02,0.06,-0.158
ADD3 (UniProt Q9UEY8),0.024,0.016,-0.015,-0.003,0.021,-0.021,0.006,-0.013,-0.043,-0.01,0.098,0.056,-0.024,0.014,0.01,0.054,-0.03,-0.006,-0.056,-0.023
APAF1 (UniProt O14727),0.023,0.014,-0.003,-0.125,0.056,-0.006,-0.068,-0.1,0.395 (active),–,-0.123,-0.076,0.187,-0.045,-0.231,-0.009,0.037,–,0.148,-0.088
ABCA3 (UniProt Q99758),-0.029,0.011,-0.008,-0.035,-0.142,-0.161,-0.112,–,0.059,0.196,-0.155,-0.093,–,0,-0.035,0.168,0.108,-0.172,-0.013,-0.263
ALDH9A1 (UniProt P49189),0.004,0.004,-0.015,–,-0.125,0.026,0.005,0.18,0.058,0.05,-0.035,0.009,0.111,-0.011,0.095,-0.005,0,-0.062,-0.015,0.016
ASB6 (UniProt Q9NWX5),-0.085,-0.033,0.117,-0.175,0.125,-0.144,0.108,-0.039,0.108,0.031,0.047,-0.321,0.028,-0.094,-0.016,-0.076,0.041,0.067,–,-0.083
ARHGAP1 (UniProt Q07960),-0.024,-0.022,-0.009,0.012,0.03,0.002,0.052,-0.018,-0.014,0.006,0.014,-0.027,0.021,0.013,-0.006,-0.082,-0.007,0.03,-0.014,0.19
AGAP3 isoform 4 (UniProt Q96P47),0.037,0.071,-0.039,-0.081,0.252,–,-0.022,0.089,0.113,0.199,0.154,-0.038,0.105,0.034,0.019,–,–,0.162,–,–
AIFM2 (UniProt Q9BRQ8),0.013,0,0,-0.017,0.019,-0.036,-0.026,0.021,0.011,-0.024,0.002,-0.035,-0.058,-0.035,-0.025,-0.017,0.003,0.001,-0.069,0.068

# Source: the supplement of paper PMC10849652
